Here are results for 96 compounds from PubChem BioAssay AID729 (The Scripps Research Institute Molecular Screening Center, 2007).

SMILES strings stand for the structures. The whole screen tested about 97,000 compounds, of which about 450 (0.46%) were called active. No stated cut-off is given here; in the data, active means activation above about 16%; inactive means the rest. The full list was thinned out, with actives kept by preference.

Chain of Sphingosine 1-phosphate receptor 2 (Homo sapiens) (O95136 whole entry, looked up): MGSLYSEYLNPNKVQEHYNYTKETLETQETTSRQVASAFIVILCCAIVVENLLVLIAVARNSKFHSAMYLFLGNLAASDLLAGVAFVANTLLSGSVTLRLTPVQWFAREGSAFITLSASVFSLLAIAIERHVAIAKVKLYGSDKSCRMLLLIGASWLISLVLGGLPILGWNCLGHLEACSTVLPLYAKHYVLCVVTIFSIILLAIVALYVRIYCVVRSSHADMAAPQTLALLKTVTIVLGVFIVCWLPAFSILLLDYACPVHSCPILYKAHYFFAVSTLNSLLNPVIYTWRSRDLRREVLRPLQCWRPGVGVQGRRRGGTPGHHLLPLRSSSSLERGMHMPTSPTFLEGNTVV

The test has as its target Sphingosine 1-phosphate receptor 2 (Homo sapiens) (UniProt O95136). As to the kind of experiment: S1P2 receptor agonists, primary screen, cell-based (AID 729).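 Further: 0% = vehicle low control and 100% = maximal reference agonist.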 The following applies: S1P2-expressing cell line, agonist reporter read-out; at 4.5 µM; stronger effect = higher value.
`O=C(Nc1ccccc1Cl)N1CCN(c2ccc3nncn3n2)CC1`: the activation was -1.47% (inactive).

For the compound `Cc1ccc(-c2nnc(C)c(N3CC(C)OC(C)C3)n2)cc1` (stereo unspecified), the activation was -6.7% (inactive).

For `C=CCn1c(-c2ccc(Cl)cc2)ccc(C#N)c1=O`, the activation is -1.04% (inactive).

As to `COc1ccc(C(=O)/C=C/Nc2ccccn2)cc1`, the activation is 1.74% (inactive).

On to `O=C(O)c1ccccc1-c1ccccc1C(=O)Nc1cccc2ccccc12`, for which the activation was -6.33% (inactive).

For `COCCNC(=O)Cn1cc(C(=O)c2cccs2)c2ccccc21`, the activation was -4.41% (inactive).

With `C=C(C)Cn1c(N2CCN(CC)CC2)nc2c1c(=O)[nH]c(=O)n2C`, the activation is -3.08% (inactive).

Take `Cc1nnc(SCCCn2c(N3CCCCC3)nc3c2c(=O)[nH]c(=O)n3C)s1`: the activation was -7% (inactive).

As for `CCOC(=O)c1sc(NC(=O)C(CC)Sc2nccn2C)nc1C` (stereo unspecified), the activation is -5.49% (inactive).

`O=C(/C=C/c1ccc(Cl)cc1Cl)NCc1ccco1`: the activation is -1.23% (inactive).

For the compound `COc1ccc(/C=N/Nc2nc3ccccc3c(=O)[nH]2)cc1`, the activation was -4.61% (inactive).

On to `O=C(CN1CCSCC1)N/N=C/c1ccc(F)cc1F`, for which the activation is -0.59% (inactive).

Take `CCOc1cc(C2C(C(=O)OC)=CN(C3CCCC3)C=C2C(=O)OC)cc(Br)c1O`: the activation was 7.13% (inactive).

For the compound `Cc1nc(NC(=O)c2cccc(Cl)c2)sc1-c1csc(Nc2cccc(Cl)c2)n1`, the activation was -10.8% (inactive).

For `COc1ccc(N2CCN(C(=O)CCc3nc(-c4ccc(C)cc4)no3)CC2)cc1`, the activation is -1.72% (inactive).

For `Cc1nc(Cl)c2oc3ccccc3c2n1`, the activation is 1.01% (inactive).

Consider `COc1ccc(NC(=O)COC(=O)Cn2c(C)nc3ccccc32)cc1OC`, for which the activation was -6.15% (inactive).

Take `Cc1sc(NC(=O)C2C3CCC(O3)C2C(=O)O)c(C(=O)OC(C)C)c1-c1ccc(Cl)cc1` (stereo unspecified): the activation was -9.04% (inactive).

For `O=C1CCCC(O)=C1C=NCCc1ccccc1`, the activation is 84.1% (active).

For the compound `O=C(Oc1ccc([N+](=O)[O-])cc1)c1ccc2ccccc2n1`, the activation was -2.37% (inactive).

Take `O=C(Cc1ccccc1)N/N=C/c1ccc(Cl)cc1Cl`: the activation is 2.34% (inactive).

Consider `CCOc1ccccc1NC(=O)c1cccnc1`, for which the activation was -2.14% (inactive).

As for `CCOC(=O)c1nc(Nc2ccc(C(=O)OC)cc2)c2ccccc2n1`, the activation was -2.78% (inactive).

`CC(CN1CCOCC1)c1ccccc1` (stereo unspecified): the activation is -0.64% (inactive).

As for `CCOc1ccc(NC(=O)CN(C)CC(=O)Nc2cccc(Cl)c2C)cc1OCC`, the activation is -8.46% (inactive).

For `O=S(=O)(NCC1OCCc2ccccc21)c1ccccc1` (stereo unspecified), the activation is 0.09% (inactive).

As to `O=C(c1cc2c(s1)CCC2)N1CCN(c2ccccc2)CC1`, the activation is -4.17% (inactive).

Turning to `Cc1ccc(S(=O)(=O)Nc2nc(C)cc(-n3nc(C)cc3C)n2)cc1`, the activation is -3.06% (inactive).

Turning to `COc1cccc(-c2cc(C(=O)N/N=C/c3ccc(OC)c(COC(C)=O)c3)c3ccccc3n2)c1`, the activation was -4% (inactive).

Take `CSc1nc(N)c(C#N)c(-c2ccccc2Cl)c1C#N`: the activation was -7.07% (inactive).

As for `O=C(CO/N=C/c1ccccc1O)NNC(=O)c1ccccc1Cl`, the activation was -5.77% (inactive).

Consider `Cc1nn(C)cc1C(=O)NNC(=S)Nc1ccc(Cl)cc1`, for which the activation was -6.95% (inactive).

As for `CS(=O)(=O)Nc1ccc(C(=O)N2CCCC2)cc1`, the activation is -1.67% (inactive).

As to `CC(C)n1c(-c2cccs2)nc2ccccc21`, the activation was -0.76% (inactive).

As for `COc1ccc2c(c1OC)C(=O)c1ccccc1C2=O`, the activation is -4.98% (inactive).

With `Cc1ccc(S(=O)(=O)/N=C(/Nc2ccccn2)c2ccc(Cl)cc2)cc1`, the activation was -4.9% (inactive).

On to `CCc1c(O)cc2n(c1=O)-c1ccccc1C2(C)C`, for which the activation is -1.15% (inactive).

For the compound `C=CCn1c2ccccc2c2nnc(SC(CC)C(=O)Nc3nc(C)c(C(=O)OCC)s3)nc21` (stereo unspecified), the activation was 21.9% (active).

`C=CCO/N=C(\C)c1c(O)c(C)c(-c2ccccc2)n(-c2ccccc2)c1=O`: the activation is -3% (inactive).

As for `CNc1nc(SC)nc(N(C#N)CC(=O)OC)n1`, the activation is -6.48% (inactive).

`COc1ccc(C2C(C(C)=O)=C(O)C(=O)N2c2nccs2)cc1` (stereo unspecified): the activation is -0.54% (inactive).

For the compound `Cn1c(=O)n(C)c2cc(/C=N/NC(=O)c3cccc(Br)c3)ccc21`, the activation is -7.52% (inactive).

Turning to `COc1cc(C(O)c2nc3ccccc3n2C)cc(OC)c1OC` (stereo unspecified), the activation is -6.52% (inactive).

Regarding `Nc1c(-c2ccc(F)cc2)cnn1C1CCS(=O)(=O)C1` (stereo unspecified), the activation was -4.76% (inactive).

As for `CCOC(=O)c1cc(C#N)c(N2CCCCC2)nc1-c1ccccc1`, the activation is -3.1% (inactive).

`CCOC(=O)C(C)Sc1nc2ccccc2c(=O)n1CC1CCCCC1` (stereo unspecified): the activation was 1.92% (inactive).

With `CCCNC(=O)c1c(N)n(-c2ccc(S(N)(=O)=O)cc2)c2nc3ccccc3nc12`, the activation is 25.6% (active).

Take `COc1ccccc1Nc1ncnc2c1oc1ccccc12`: the activation was -9.1% (inactive).

Turning to `O=C1CCCc2nn(-c3ccccc3)nc21`, the activation was -3.05% (inactive).

`CC(C)C(=O)Nc1ccc2c(c1)oc1ccccc12`: the activation was 0.25% (inactive).

For `Cc1c(CCO)c(=O)[nH]n1C(=O)c1c(F)cccc1F`, the activation was -3.16% (inactive).

Regarding `CC(C)C(NS(=O)(=O)c1cccs1)C(=O)Nc1nc(C(C)(C)C)cs1` (stereo unspecified), the activation is -5.87% (inactive).

Take `CC(C)C(C)NC(=O)COc1ncnc2ccccc12` (stereo unspecified): the activation was -3.57% (inactive).

For `CCCn1c(=NC(C)=O)c(C(=O)OCC)cc2c(=O)n3ccccc3nc21`, the activation is 14.5% (inactive).

`CC(C)c1ccc(NC(=O)CCN2C(=O)c3ccc([N+](=O)[O-])cc3C2=O)cc1`: the activation is -2.71% (inactive).

Regarding `Cc1ccccc1CSCCNC(=O)c1ccc(Cl)c(S(=O)(=O)N2CCOCC2)c1`, the activation is -6.39% (inactive).

For the compound `CCOC(=O)c1nnn(-c2nonc2-n2cccc2)c1CN1CCOCC1`, the activation was -2.91% (inactive).

Take `Cc1ccc(-c2csc(SCC(=O)Nc3cc(C)on3)n2)cc1`: the activation is -3.51% (inactive).

Regarding `CCCCNC(=O)C1CCCN(S(=O)(=O)c2ccc(S(=O)(=O)NCC(C)C)cc2)C1` (stereo unspecified), the activation was -2.41% (inactive).

For the compound `CC(=O)C1=C(C)NC(C)=C(C(C)=O)C1c1cn(-c2ccccc2)nc1-c1cccs1`, the activation is -8.95% (inactive).

Take `Cc1ccc2oc(=O)c3cnn(CC(=O)N(Cc4ccco4)C4CCCCC4)c3c2c1`: the activation was -2.42% (inactive).

On to `Cc1nn(CC(=O)Nc2nc3ccccc3s2)c(C)c1[N+](=O)[O-]`, for which the activation is -7.14% (inactive).

`CN1CCN(C(=O)Cn2c(C(F)(F)F)nc3ccccc32)CC1`: the activation is -7.46% (inactive).

As for `CC(C)c1nc(N2CCOCC2)c(C#N)c2c1COC(C)(C)C2`, the activation is -3.4% (inactive).

Turning to `COc1ccc(/C=N/Nc2nc3ccccc3o2)cc1OC`, the activation was 1.35% (inactive).

`O=C1CSC(c2cccc(F)c2)N1c1ccc(O)cc1` (stereo unspecified): the activation is -7.24% (inactive).

On to `O=C(NC1CCCCC1)c1cc([N+](=O)[O-])ccc1N1CCOCC1`, for which the activation is -3.96% (inactive).

Regarding `Cc1cccc(C)c1NC1=NC(=S)N(c2ccc(N(C)C)cc2)C1(C)C`, the activation was -9.2% (inactive).

For the compound `CCOc1ccccc1C1C(C(=O)OC)=CN(C)C=C1C(=O)OC`, the activation was 25.5% (active).

As to `CN(C)CCCn1c(N)c(C#N)c2nc(C#N)c(C#N)nc21`, the activation was 12.8% (inactive).

`CCn1c(SCC(=O)c2ccc3ccccc3c2)nnc1-c1cccs1`: the activation is -3.98% (inactive).

`CN1C(=O)C(CC(N)=O)N(NC(=O)c2ccc(Cl)cc2)C1=S` (stereo unspecified): the activation was -7.47% (inactive).

Turning to `N#Cc1c(C(F)(F)F)cc(-c2ccccc2)nc1SCC(=O)N1CCOCC1`, the activation was -6.15% (inactive).

For the compound `Cc1cc(N=CC2=C(O)CCCC2=O)no1`, the activation is -0.19% (inactive).

`COc1ccc(CSc2nc(N3CCOCC3)c3c(c2C#N)CC(C)(C)OC3)cc1`: the activation was -4.98% (inactive).

As to `CO/N=C/c1ccc(N2CCN(C(=O)c3cccc(Cl)c3)CC2)c([N+](=O)[O-])c1`, the activation was -3.08% (inactive).

For the compound `O=C(O)c1cc2ccccc2c(=O)s1`, the activation was -6.32% (inactive).

In the case of `CC(C)(C)c1ccc(OC2=CS(=O)(=O)c3ccccc32)cc1`, the activation is -6.02% (inactive).

With `COC(=O)c1cc2nc(-c3ccccc3)cc(C(F)(F)F)n2n1`, the activation is -1.4% (inactive).

For the compound `Cn1cnc([N+](=O)[O-])c1Nc1ccccc1O`, the activation is -3.11% (inactive).

Consider `Cc1c(Nc2nc3ccccc3nc2NS(=O)(=O)c2cccs2)c(=O)n(-c2ccccc2)n1C`, for which the activation was -4.46% (inactive).

`CN(c1cccc(NC(=O)Nc2ccc(Cl)cc2)c1)S(C)(=O)=O`: the activation was -3.59% (inactive).

For `Cc1ccc(/C=N/NC(=O)C2=NNC(c3ccccc3)(c3ccccc3)C2)c(O)c1`, the activation was 2.35% (inactive).

Regarding `CC1Cc2ccccc2N1CC(=O)Nc1ccc2c(c1)OC(F)(F)O2` (stereo unspecified), the activation is 2.93% (inactive).

On to `CCNC(=O)NC(=O)C(C)OC(=O)c1cc(S(=O)(=O)N2CCCCCC2)ccc1OC` (stereo unspecified), for which the activation was -4.87% (inactive).

For `CCc1ccc2c(c1)C1(NN=C(c3ccccc3)S1)C(=O)N2` (stereo unspecified), the activation is -1.92% (inactive).

`C/C(=N\NS(=O)(=O)c1cccc([N+](=O)[O-])c1)c1cc2ccccc2o1`: the activation is -4.08% (inactive).

Turning to `C=CCn1c(N)c(C(=O)OCC(C)C)c2nc3ccccc3nc21`, the activation was -4.83% (inactive).

On to `N#Cc1c(N)n(CCOC(=O)c2ccc(Cl)cc2)c2nc3ccccc3nc12`, for which the activation is 16.5% (active).

With `CSc1ccccc1-c1nnc(-c2ccc(Cl)cc2)o1`, the activation is -1.63% (inactive).

For `C=C(C)Cn1c(N2CCCC2)nc2c1c(=O)[nH]c(=O)n2C`, the activation is 19.6% (active).

As to `Cc1cc(C(=O)OCC(=O)Nc2ccc(F)c(F)c2)c(C)o1`, the activation was -1.12% (inactive).

In the case of `CCN(CC)c1nc(-c2ccccc2)cc(C(F)(F)F)c1C#N`, the activation is 23.9% (active).

For the compound `O=[N+]([O-])c1ccc(Oc2ccc(F)cc2Br)c2ccncc12`, the activation is -12.3% (inactive).

`CSc1nc(-c2ccco2)nn1C(=O)CCc1ccccc1`: the activation is -4.35% (inactive).

Take `COc1ccccc1CCNC(=O)c1cnccn1`: the activation was -1.07% (inactive).
